Experimental data taken from PubChem BioAssay AID873 (PCMD, 2007).
The campaign covered roughly 210,000 compounds. About 1,300 (0.62%) were called active. The full list was thinned out, with actives kept by preference. Unmarked numbers belong to inactive results.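 The calls were made as follows: active = inhibition of 40% or more; inactive = the rest.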

target: Kallikrein-5 (Homo sapiens) (UniProt Q9Y337); experiment: human KLK5 protease inhibitors, primary screen, biochemical, 1536-well (AID 873); settings: recombinant hK5, fluorogenic AMC substrate cleavage; at 5 µM; stronger effect = higher value;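 also: 0% = enzyme controls without compound and 100% = no-enzyme blanks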
Sequence (Q9Y337 67-293 limits assumed): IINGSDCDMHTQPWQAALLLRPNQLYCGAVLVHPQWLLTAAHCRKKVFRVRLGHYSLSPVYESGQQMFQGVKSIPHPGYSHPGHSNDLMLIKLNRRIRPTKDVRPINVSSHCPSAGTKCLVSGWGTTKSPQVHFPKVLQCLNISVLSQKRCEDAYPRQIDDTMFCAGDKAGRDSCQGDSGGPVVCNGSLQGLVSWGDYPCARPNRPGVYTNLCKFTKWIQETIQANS

Row | SMILES | inhibition
1 | O=C(CSc1nc2c(cnn2-c2ccc(F)cc2)c(=O)[nH]1)N1CCCCCC1 | 68.2% (active)
2 | NC(=O)Cc1ccc2sc(-c3ccccc3)nc2c1 | 29.8%
3 | Cc1nc2nc(SCC(=O)c3ccccc3)[nH]c2cc1Br | 1.2%
4 | O=C(NCCc1csc(-c2ccccc2)n1)c1ccccc1F | 0.78%
5 | CC(C)c1nc(SCC(=O)NC(=O)NC(C)(C)C)n[nH]1 | -0.71%
6 | COC(=O)Cn1cc(C(=O)c2cccs2)c2ccccc21 | 40.6% (active)
7 | COc1ccc(-c2noc(CN(C)S(=O)(=O)c3ccc(C)cc3)n2)cc1 | 1.11%
8 | O=C(NCCOc1ccccc1)c1ccccc1 | -2.43%
9 | CCc1c(C)nc2c(-c3ccccc3)c(C)nn2c1Nc1ccc(NC(C)=O)cc1 | -10.1%
10 | O=c1[nH]c2cccnc2n1-c1ccc([N+](=O)[O-])cc1 | 0.04%
11 | C=CCN(C(=O)Nc1ccc2oc(C)nc2c1)c1ccccc1 | -6.89%
12 | Cc1ccc(Nc2c3c(nc4ccccc24)CCC3)cc1 | -1.22%
13 | C=CCn1c(CNC(=O)c2ccco2)nnc1SCC(=O)c1ccc(OC)cc1 | 1.62%
14 | Cc1nc(N)[nH]c(=O)c1Oc1cccc(C(F)(F)F)c1 | -0.74%
15 | COc1cccc(NC(=O)C(C)Oc2ccccc2)c1 (stereo unspecified) | 15.3%
16 | CCOc1ccccc1NC(=O)CCN1CCN(S(=O)(=O)c2ccc(OC)cc2)CC1 | 0.91%
17 | Cc1cccc(NC(=O)c2ccc([N+](=O)[O-])o2)c1 | -2.56%
18 | COC(=O)C1=C(C)NC(=O)NC1/C=C/c1ccccc1 (stereo unspecified) | -24.4%
19 | COc1ccc(NS(=O)(=O)c2ccc(N3CCOCC3)c(NC(=O)c3ccccc3Br)c2)cc1 | -3.92%
20 | O=C(c1cnn2ccccc12)N1CCc2ccccc21 | 68.7% (active)
21 | Cc1ccc(-c2csc(-c3cc(C)on3)n2)cc1 | 44.8% (active)
22 | COc1cccc(NC(=O)CS(=O)(=O)c2cn(CC(=O)N3CCOCC3)c3ccccc23)c1 | -2.04%
23 | Cc1ccc(OCC(=O)Nc2nnc(-c3ccco3)s2)cc1 | -1.13%
24 | COc1ccc(CCNC2=CC(=O)CC(C)(C)C2)cc1 | 0.99%
25 | CNc1ccc([N+](=O)[O-])cc1C(=O)O | -11.4%
26 | Clc1ccc(-c2ncc3ccccn23)c(Cl)c1 | 2.07%

Row | SMILES | inhibition
27 | CC12CN(NC(=O)c3ccc(Cl)cc3)C3(C#N)CC1CCC23C (stereo unspecified) | 78.4% (active)
28 | C=CCn1c(SCCOc2ccc(OC)cc2)nnc1C(NC(=O)c1ccc(OC)cc1)C(C)C (stereo unspecified) | 2.79%
29 | COc1ccc(C(=O)c2oc3ccc(Br)cc3c2NC(C)=O)cc1 | -25.1%
30 | Clc1ccc(-c2cc(-c3ccccn3)on2)c(Cl)c1 | -3.93%
31 | CC1(C)CCSC(/C=C/c2ccccc2)=N1 | -4.94%
32 | C=CCNC(=O)c1ccc2c3n(nc2c1)-c1ccc(C)cc1CO3 | 2.58%
33 | O=C(Nc1ccccc1-c1ccccc1)c1cccs1 | 40% (active)
34 | C/C(Cc1ccccc1)=N\NC(=O)CNC(=O)c1ccc2c(c1)OCCO2 | -2.98%
35 | COc1ccc(C(C(=O)NC(C)(C)C)N(C(=O)Cn2nnc3ccccc32)c2ccc(C(C)=O)cc2)cc1O (stereo unspecified) | -4.08%
36 | O=C(NN1C(=O)C2C3C=CC(C4CC34)C2C1=O)c1ccc(Cl)cc1 (stereo unspecified) | -4.1%
37 | Nc1ccc2nn(-c3ccc(Cl)cc3)nc2c1 | -10.3%
38 | O=c1c(/C=N/O)coc2ccc(Cl)cc12 | 3.19%
39 | CC(C)N(C(=O)c1ccc(-c2ccccc2F)cc1)C(C)C | 52.5% (active)
40 | O=C(Cn1c[n+](CC(=O)c2ccc([N+](=O)[O-])cc2)cn1)c1ccc([N+](=O)[O-])cc1 | -1.7%
41 | O=C(NC1CCCCC1)c1cc(C2CC2)on1 | -1.29%
42 | CSc1nnc(-c2ccc(C(F)(F)F)cn2)o1 | 2.93%
43 | Cc1nc2cc(NC(=O)Nc3cccc(F)c3)ccc2n1C | 17%
44 | O=C(O)Cc1ccc(-c2ccccc2)cc1 | -3.86%
45 | Cc1ccc(NNC(=O)C2CCC2)cc1C | -0.44%
46 | Cc1nc2sc(C(=O)c3ccccc3)c(N)c2c2c1CCCC2 | 44% (active)
47 | CCOc1ccccc1NC(=O)CCc1ccc(C)o1 | 118% (active)
48 | CC1C(=O)NC(=O)C1c1ccccc1 (stereo unspecified) | 1.86%
49 | CC(C)(C)C(=O)NNC(=O)c1ccc(Oc2cc(Cl)cc(Cl)c2)o1 | 4.32%
50 | CC(C)=C(NC(=O)c1ccccc1)C(=O)N/N=C(\C)c1ccccc1O | 48.4% (active)
51 | CC(C)C(c1nnnn1C(C)(C)C)N1CCN(Cc2cccnc2)CC1 (stereo unspecified) | 4.44%
52 | COc1cccc2c(C)c(C(=O)O)[nH]c12 | 90.6% (active)

Row | SMILES | inhibition
53 | CCCOc1ccc(C(=O)NCCc2ccccc2)cc1 | -7.86%
54 | CCOC(=O)c1ccc(NC(=O)c2cc(=O)[nH]c3ccccc23)cc1 | -1.31%
55 | O=C(Nc1ccc(S(=O)(=O)N2CCOCC2)cc1)c1ccc2ncsc2c1 | 6.27%
56 | CCc1cc(CNC(=O)CC2C(=O)NCCN2Cc2ccccc2C(F)(F)F)on1 (stereo unspecified) | -3.44%
57 | Cc1ccnc(NC(=O)CCC(=O)N(CC(=O)NCc2ccccc2)Cc2ccco2)c1 | -56.9%
58 | O=C(O)c1ccc(NC(=O)C2CCCCC2)cc1 | -4.28%
59 | Cc1nc(COc2cccc(Cl)c2)sc1C(=O)/C=C/N(C)C | 0.93%
60 | Cn1c2c(c(=O)n(C)c1=O)C1c3ccccc3OCC1C(C)(C)O2 (stereo unspecified) | -2.4%
61 | COc1cc(C)nc(N2CCCC(C(=O)NCC(C)C)C2)n1 (stereo unspecified) | 61.5% (active)
62 | COc1ccc(OC)c(-n2c(-c3ccn[nH]3)n[nH]c2=S)c1 | -4.85%
63 | O=C(Nc1ccccc1)N1CCN(C2c3ccccc3-c3ccccc32)CC1 | 1.85%
64 | Cc1cccc(C)c1Nc1c(-c2ccccc2O)nc2ncccn12 | -0.27%
65 | NC(=O)Cc1ccc2c(c1)[nH]c1ccccc12 | 49.5% (active)
66 | Brc1ccc2ncnc(NCc3cccnc3)c2c1 | -4.89%
67 | COc1ccc2oc(C)c(NC(C)=O)c2c1 | -13.5%
68 | Cc1ccc(OCC(O)CN2CCN(CC(O)COc3ccc(C)cc3Cl)CC2)c(Cl)c1 (stereo unspecified) | 45.3% (active)
69 | O=S(=O)(NCc1ccco1)c1cnc(Cl)c(Cl)c1 | 18.9%
70 | C=CCNc1cnn(-c2ccc(C)cc2)c(=O)c1Cl | 58% (active)
71 | S=C(NCCc1ccccc1)Nc1ccccc1 | 2.79%
72 | NC(=O)c1nsc(C(=O)N(CC(=O)NCc2ccc(F)cc2)Cc2ccco2)c1N | 69.4% (active)
73 | Cc1cc(F)ccc1NC(=O)C(C)n1c2ccccc2c2nc(=O)cc(C)n21 (stereo unspecified) | 0.22%
74 | O=C(O)CCCC(=O)Nc1ccc(Oc2cccc(C(F)(F)F)c2)nc1 | -2.65%
75 | Cc1nc(Cl)c2oc3ccccc3c2n1 | 42.9% (active)
76 | COC(=O)c1noc(C)c1-c1ccnn1C(=O)c1ccc(Cl)cc1 | 14.2%
77 | C/C(=N\NC(=S)NCc1ccccc1)c1ccc(Cl)cc1 | 56.7% (active)
78 | O=C(OCN1C(=O)c2ccccc2C1=O)/C(=C\c1ccco1)NC(=O)c1ccccc1 | 41.6% (active)

Row | SMILES | inhibition
79 | COc1ccccc1N1CCN(Cc2ccc(OC)c3ccccc23)CC1 | -4.66%
80 | COCc1cc(=O)[nH]c(SC)n1 | 4.7%
81 | COCCNC(=O)Cn1cc(C(=O)c2cccs2)c2ccccc21 | -5.68%
82 | Cc1[nH]n(C)c(=O)c1C(=O)c1c(-c2c(Cl)cccc2Cl)noc1C | 5.65%
83 | C=C1CCN([C@H](C(=O)NCc2cc(OC)c(OC)c(OC)c2)C(C)C)S(=O)(=O)c2ccccc21 | 0.63%
84 | O=C(CNC(=O)c1cc(=O)[nH]c2ccccc12)Nc1ccc(F)c(F)c1 | 5.97%
85 | Cc1ccc2c(N)c(C(=O)c3ccccc3)sc2n1 | 17.9%
86 | CC(C)c1csc(CN2CCC(CO)(Cc3ccccc3)CC2)n1 | 40.6% (active)
87 | CC(C)c1ccc(NC(=S)NNc2ccc(Cl)c(C(=O)O)c2)cc1 | 5.6%
88 | O=C(O)c1ccccc1-c1ccccc1C(=O)Nc1cccc2ccccc12 | 3.53%
89 | CSc1ccc(CN(C)CC(=O)NCc2ccc(F)cc2)cc1 | -2.79%
90 | CCOC(=O)/C(C#N)=C/c1cn(CCC(=O)O)nc1-c1ccc(Br)cc1 | 0.91%
91 | C/C(=N/NC(=O)CN1CCN(S(=O)(=O)c2ccc(Br)cc2)CC1)c1ccncc1 | 1.01%
92 | Cc1nc(-c2ccc(Cl)cc2)sc1C1(C)CC(c2ccccc2F)=NO1 (stereo unspecified) | 2.17%
93 | O=C(O)c1ccc(/C=N/NC(=S)NCc2ccccc2)cc1 | -1.6%
94 | Cc1nc2ccccc2nc1N/N=C/c1ccc(O)cc1O | -20.8%
95 | O=C(CSc1ccccc1)Nc1ccc(NC(=O)c2ccco2)cc1 | -26.9%
96 | COc1cccc(C2Nc3cccc4cccc(c34)N2)c1 | -0.21%
97 | CS(=O)(=O)c1ccc(Cl)c(NC(=O)Nc2ccccc2)c1 | 15.8%
98 | CCC(=O)/C=C1\Sc2ccccc2N1CC | -8.47%
99 | Cc1ccc(-c2nc(SCC(=O)Nc3ccccc3OC(F)F)c3c(C)c(C(=O)O)sc3n2)cc1 | 0.7%
100 | Cc1oc(CC(C)C)c(CN2CCCC2)c1C(=O)O | 40.4% (active)
101 | O=C(CSc1nnc(-c2cccnc2)n1Cc1ccco1)c1ccc(Cl)c(Cl)c1 | -11.9%
